From PubChem BioAssay
mHTT CaM bind: disrupts binding of mutant huntingtin to calmodulin; hit rate 3.6% among 190,000; AlphaScreen His-mHTT/GST-CaM binding, luminescence; inhibition, % at 15 µM;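 further: 0% = both proteins with DMSO and 100% = one protein alone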
Pf apPOL block: Pf-apPOL DNA polymerase inhibition | inhibition, % at 10 µM | hit rate 0.25% among 210,000 | Recombinant Pf-apPOL, molecular beacon fluorescence, 1.5 h | AID 1794808
The depositor's hits bear a star; . = not tested or not shown. Shown are actives, neighbours in structure and some others; about 3.5% of the full set was active somewhere. No stated cut-off is given here; in the data, active means inhibition above about 50%; inactive means the rest.

SMILES	mHTT CaM bind	Pf apPOL block
O=C(NCCSc1ncc(-c2ccccc2)[nH]1)c1ccccc1Br	-1	-5
O=C(NC(Nc1cccc([N+](=O)[O-])c1)C(Cl)(Cl)Cl)c1ccccc1[N+](=O)[O-] (stereo not given)	14	-3
O=C(NCCCN1CCCC1)c1cc2cn(C3CCCC3)cc2s1	16	10
O=C(Nc1cccc(O)c1)c1nn2c(C(F)(F)F)cc(-c3ccco3)nc2c1Br	61*	7
Cc1ccc(Nc2nc(-c3ccccn3)cs2)cc1	93*	-4
CC(C)CC(=O)N1CCC(COc2ccc(C(=O)N3CCOCC3)cc2)CC1	-3	-6
Cc1cc2c(cc1C)-c1c(ssc1=Nc1ccc(S(N)(=O)=O)cc1)C(C)(C)N2	20	.
Cc1ccc(C(=O)N2CCC(c3nc(C(=O)N4CCOCC4)c(C)o3)CC2)cc1F	2	-2
CC(=O)c1cccc(NC(=O)c2cccc(Br)c2)c1	-21	-4
COc1ccc(C(NC(C)=O)c2ccc3cccnc3c2O)cc1OC (stereo not given)	100*	-24
CNc1cc(-n2nc(C)cc2-c2ccccc2)ncn1	3	7
CC(=O)Nc1cccc(NC(=O)CSc2nc3ccccc3[nH]2)c1	8	-5
Cc1ccc(C(=O)/C=C/c2cccc(F)c2)o1	2	-7
Cc1ccnc(NC(c2ccccn2)c2ccc3cccnc3c2O)c1 (stereo not given)	100*	-4
O=C1C([N+](=O)[O-])=C(O)c2cccc3cccc1c23	.	70*
CCCC1c2cccn2CCN1C(=O)Nc1ccc(C)c(F)c1 (stereo not given)	51*	3
O=C(Nc1ccc(F)cc1)c1ccc(C(=O)Nc2ccc(F)cc2)cc1	-1	-3
Cc1ccc(F)cc1NC(=O)Cn1[nH]c2c(cnc3ccc(F)cc32)c1=O	95*	1
Cn1cnnc1SCC(=O)Nc1ccc(S(=O)(=O)Nc2nccs2)cc1	-3	-1
CCC(C(=O)N1CCN(c2nc3ccncc3n(C(C)C)c2=O)CC1)c1ccccc1 (stereo not given)	11	-6
COc1ccc(/C=C2\C=C(c3ccccc3)N(c3ccc(Cl)c(C(=O)O)c3)C2=O)cc1	32	-5
O=C(CSc1cn(Cc2ccc(Cl)cc2)c2ccccc12)N1CCCCC1	31	-3
CCC(C)c1cc([N+](=O)[O-])cc([N+](=O)[O-])c1OC(=O)OC(C)C (stereo not given)	51*	-10
COCCn1c(=N)c(S(=O)(=O)c2ccc(Cl)cc2)cc2c(=O)n3cccc(C)c3nc21	-4	-22
Cc1nc(C)c(C(=O)OCc2cc(-c3ccc4c(c3)OCCO4)on2)s1	-13	-2
SMILES	mHTT CaM bind	Pf apPOL block
O=C(Nc1ccc2c(c1)OCCO2)N1CCC2(CC1)Nc1cc(F)ccc1-n1cccc12	69*	-2
CC(C)(Oc1ccc(Cl)cc1)C(=O)Nc1nnc(C2CC(=O)N(c3ccccc3)C2)o1 (stereo not given)	98*	-35
Cn1cnc2ccc(-c3noc(-c4cccs4)n3)cc21	-14	1
NNc1ncnc2ccccc12	100*	.
O=C(NCCCn1ccnc1)c1cc(-c2ccc(Cl)s2)nc2ccccc12	50*	3
Cc1cccc2oc(-c3cc(N=Cc4cccc([N+](=O)[O-])c4)ccc3O)nc12	2	-2
O=C(CS(=O)(=O)c1cn(Cc2ccccc2Cl)c2ccccc12)N1CCc2ccccc21	10	3
NC(=O)c1cccc(N=c2oc3ccc(Br)cc3cc2C(N)=O)c1	71*	4
Cc1cc(O)c2c(c1)OC(=Cc1ccc(Br)cc1)C2=O	43	-14
O=C(c1ccc(F)cc1)N1CCCC(c2ccnc(Nc3cccc(F)c3)n2)C1 (stereo not given)	81*	0
CCOC(=O)CC(=O)CSc1ccc2nnc(-c3ccccn3)n2n1	83*	2
CN(C)S(=O)(=O)c1ccc(C(=O)Nc2nc(-c3cccs3)cs2)cc1	13	-6
Cc1ccc(NC(=O)Nc2ccc(Cl)cc2)cc1	-2	-15
COc1ccc(C=C2Oc3c(ccc4c3CN(Cc3ccccn3)CO4)C2=O)cc1OC	-1	-18
O=[N+]([O-])c1ccc(NCCNS(=O)(=O)Cc2ccccc2)c(Cl)c1	17	-14
CC(C)CNC(=O)c1ccc2c(c1)Sc1ncccc1C(=O)N2C(C)C	6	-3
CC(=O)c1cccc(NC(=O)c2sc3ccccc3c2Cl)c1	-12	2
COc1ccc(C2Oc3ccc(Cl)cc3C3CC(c4ccco4)=NN32)cc1OC (stereo not given)	60*	-20
Cc1ccc(C2C3CN(Cc4ccccc4)CC=C3C(C(=O)O)=C(N)C2(C#N)C#N)o1 (stereo not given)	52*	1
O=C(Nc1ncccc1O)c1c(O)c2cccc3c2n(c1=O)CC3	52*	-5
CC(Oc1ccc(Cl)cc1Cl)C(=O)Nc1ccncc1 (stereo not given)	-4	-4
Cc1ccc(NC(=O)Cn2nc(C(F)(F)F)c(Cl)c2C)cc1C	3	-2
CCOc1cc(/C=C2/C(=O)ON=C2C)ccc1OCc1ccccc1F	44	-1
CCCNc1cc(N2CCCC(CCC(=O)NCc3ccco3)C2)ncn1 (stereo not given)	19	-11
CCCCC[C@H](C)N1C[C@@H](COCc2ccccc2)Oc2cc(N3CC[C@H](N(C)C)C3)ccc2S1(=O)=O	-13	-11
SMILES	mHTT CaM bind	Pf apPOL block
O=C(Nc1nc2c(s1)CN(C(=O)Cc1cccs1)CC2)c1cnccn1	14	16
O=C(Nc1ccc2c(c1)OCO2)C1CCN(c2cc(N3CCCCC3)ncn2)CC1	56*	-4
COc1ccc(OC)c(NC(=O)c2c(NCc3cccc(OC)c3OC)sc3c2CCC3)c1	59*	-13
NS(=O)(=O)c1ccc(-n2cccc2)cc1	.	-1
CC(C)C1C(=O)N(Cc2cn(CC3CCCCC3)nn2)CCS(=O)(=O)N1Cc1ccc(-c2ccc(F)nc2)cc1 (stereo not given)	25	0
CCCC1c2cccn2CCN1C(=O)Nc1ccc(F)cc1 (stereo not given)	9	-5
COc1ccccc1CC(=O)N1CCC2(C1)NCc1ccccc1NC2=NC(C)(C)C (stereo not given)	47	-5
CC(C)C1C(=O)N(Cc2cn(CCC3OCCCO3)nn2)CCS(=O)(=O)N1Cc1ccc(-c2ccc(Cl)c(Cl)c2)cc1 (stereo not given)	74*	-6
COc1cc(NC(=O)c2ccc(-c3ccc(F)cc3)o2)ccc1NC(=O)c1ccco1	15	-11
O=C(Nc1ccccc1C(F)(F)F)N1CCn2cccc2C1Cc1ccccc1 (stereo not given)	11	1
O=C(NCCCc1ccccc1)C1(n2cccc2)CCCCC1	51*	-6
CCc1ccc(C2CC(c3ccccc3OC)n3ncnc3N2)cc1 (stereo not given)	1	3
CCN(CC)c1ccc(C=Nc2ccc(C)cc2)cc1	-4	-4
COc1ccccc1C(NC(=O)C1CCCCC1)c1cc([N+](=O)[O-])c2cccnc2c1O (stereo not given)	54*	-5
Cc1cc(OCC(=O)NCc2ccccc2)nc(N2CCCC2)n1	-1	-1
CCOc1ccc2nc(C(=O)NC3CCCCC3)cn2n1	1	-1
COc1ccc(NC(=O)/C(=C/c2ccc(F)cc2)NC(=O)c2ccco2)cc1	3	-2
Clc1ccc(-c2cn3nc(-c4ccccc4)sc3n2)cc1	3	-6
Cc1ccc(N2C(=O)CSC2c2ccc3c(c2)OCO3)cc1 (stereo not given)	1	-2
COc1cc(/C=C(\C#N)c2nc(-c3ccccc3)cs2)ccc1O	97*	-3
CC1=CC(=O)C=C(C)C1=NOC(=O)/C=C/c1ccccc1	100*	0
O=C1CC(c2ccccc2)CC2=C1C(c1ccc(Cl)c([N+](=O)[O-])c1)Nc1ccccc1N2 (stereo not given)	84*	2
O=C(Nc1nnc2ccccn12)c1ccc(F)cc1	24	-8
